High-throughput results (PubChem)
Sampled rows, rich in hits. Any-hit rate of the full collection: about 6.9%.
Mdm2-MdmX inh: inhibitors of human Mdm2/MdmX interaction; O15151+Q00987; SaOS-2 split-luciferase Mdm2/MdmX complementation, luminescence; inhibition, % at 8 µM; 330,000 compounds, 3% hits;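 active = inhibition of at least 50% at 8 µM in the primary screen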
Target sequence (O15151 whole entry, looked up): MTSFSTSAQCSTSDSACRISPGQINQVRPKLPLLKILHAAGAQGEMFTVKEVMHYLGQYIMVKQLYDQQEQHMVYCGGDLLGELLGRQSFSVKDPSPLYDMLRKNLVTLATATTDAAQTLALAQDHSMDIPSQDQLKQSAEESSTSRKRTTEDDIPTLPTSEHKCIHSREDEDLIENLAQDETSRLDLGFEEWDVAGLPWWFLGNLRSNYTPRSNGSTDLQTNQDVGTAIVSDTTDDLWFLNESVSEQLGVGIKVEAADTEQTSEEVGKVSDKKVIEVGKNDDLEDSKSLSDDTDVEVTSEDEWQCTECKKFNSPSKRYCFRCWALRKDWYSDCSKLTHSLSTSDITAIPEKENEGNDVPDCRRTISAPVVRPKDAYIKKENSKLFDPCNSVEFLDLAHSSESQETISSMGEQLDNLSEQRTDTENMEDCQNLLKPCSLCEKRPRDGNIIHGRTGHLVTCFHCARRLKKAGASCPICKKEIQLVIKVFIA
Target sequence (Q00987 whole entry, looked up): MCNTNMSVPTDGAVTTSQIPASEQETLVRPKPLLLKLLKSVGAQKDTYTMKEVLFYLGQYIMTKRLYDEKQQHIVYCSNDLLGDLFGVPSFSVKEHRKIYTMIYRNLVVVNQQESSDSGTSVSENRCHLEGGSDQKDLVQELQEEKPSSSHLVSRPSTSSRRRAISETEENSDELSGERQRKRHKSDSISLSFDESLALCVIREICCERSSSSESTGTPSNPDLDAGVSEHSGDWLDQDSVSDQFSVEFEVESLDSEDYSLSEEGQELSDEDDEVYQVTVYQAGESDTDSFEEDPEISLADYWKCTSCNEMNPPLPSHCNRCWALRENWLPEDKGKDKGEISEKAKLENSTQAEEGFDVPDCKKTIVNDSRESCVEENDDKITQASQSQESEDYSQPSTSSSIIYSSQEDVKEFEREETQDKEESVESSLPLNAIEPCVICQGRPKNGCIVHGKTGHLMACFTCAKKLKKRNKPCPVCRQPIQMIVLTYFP
MPTP inh: blocks calcium-induced mitochondrial swelling; inhibition, % at 10 µM; 360,000 compounds, 1.4% hits; isolated mouse mitochondria, Ca2+ swelling absorbance, 30 min;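 active = inhibition of 50% or more, scaled per plate between neutral and stimulator controls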;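 note: 0% = DMSO wells given calcium and 100% = 1 mM EGTA wells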
CSC inhib: blocks cancer stem cells. inhibition, % at 7.5 µM. AID 2717. 300,000 compounds, 1.1% hits. cancer stem cell-like cells viability, luminescence; in the data active = inhibition above about 75%; inconclusive = no clear call, values can overlap the other calls; tested in HMLE shEcad cells
Beta apoptosis: blocks beta cell apoptosis; protection from apoptosis, % (no concentration beside the values); INS-1E cytokine-induced death, ATP luminescence, 48 h; percent of positive-control rescue, neutral wells zero; 300,000 compounds, 0.8% hits;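 active = Every replicate reaches about 75%, or at least half do and their mean reaches it too, limit read from the data; inconclusive = At least half of replicates reach the limit but their mean does not; inactive = Under half of replicates reach the limit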;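 note: 0% = cytokine-treated negative control wells and 100% = positive control rescue; higher means more ATP so stronger rescue from cytokine killing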
SKKanGAS inh: blocks kanamycin growth of S. pyogenes SKKanGAS strain; BacTiter-Glo, 6 h; inhibition, % at 7.5 µM; 300,000 compounds, 1.3% hits; AID 1662;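 active = mean replicate score, as percent of positive control median, at least 50; inconclusive = mean below 50 but one replicate at or above 50; inactive = mean and every replicate below 50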;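 note: strain carries kanamycin resistance gene driven by streptokinase promoter and grows in 40 µg/ml kanamycin; loss of luminescence reflects streptokinase promoter inhibition or plain growth inhibition; 0% = median of DMSO wells and 100% = positive control at its reference dose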
NR3A LBD binder: modulates the human NR3A ligand-binding domain. NR3A LBD differential scanning fluorimetry, Tm shift; 0% = protein alone, 100% = glycine-bound protein. Tm shift relative to glycine control, % at 25 µM. 340,000 compounds, 2.5% hits;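 active = melting temperature shift of at least 10% of the positive control shift, at one fixed dose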
MPTP counter: Rhodamine 123 counter-screen of mitochondrial pore hits; shares compounds with MPTP inh; isolated mitochondria, membrane potential, Rhodamine 123 fluorescence; inhibition, % at 10 µM; 5,000 compounds, 78% hits; AID 624504; in the data active = inhibition above about 22%;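 note: 0% = DMSO vehicle and 100% = positive control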
MPTP swell DR: dose response confirmation of mitochondrial permeability transition pore inhibitors; shares compounds with MPTP inh; isolated mitochondria swelling, absorbance; IC50, µM; 780 compounds, 58% hits; AID 651561; in the data active = IC50 below about 20 µM
MPTP counter DR: counter-screen for mitochondrial permeability transition pore inhibitors, dose response | shares compounds with MPTP inh | isolated mitochondria counterscreen, fluorescence read-out | IC50, µM | 780 compounds, 49% hits; in the data active = IC50 below about 80 µM
An asterisk follows results filed as active; i = inactive; u = inconclusive; x = no result shown.

SMILES | Mdm2-MdmX inh | MPTP inh | CSC inhib | Beta apoptosis | SKKanGAS inh | NR3A LBD binder | MPTP counter | others
COc1ccc(NC(=O)CNc2cccc(C#N)c2)cc1Cl | 0 | -2 | -13 | 6 | 1 | 1 | x
CC(C)C[C@H]1CN([C@@H](Cc2ccccc2)CN2CCC[C@H]2CN2C(=O)C(=O)NC[C@@H]2Cc2ccc(O)cc2)C(=O)C(=O)N1CCc1ccccc1 | x | -3 | x | x | x | x | x
Cc1cc2c(NCCc3ccccc3)ncnc2s1 | -12 | 103* | 17 | 108* | 0 | -4 | 95*
CCCCN(CCCC)S(=O)(=O)c1ccc(NC(=O)c2cccs2)cc1 | -12 | 86* | x | 15 | 31 | 8 | 72*
CC(=O)c1ccc(NC(=S)NC(=O)Cc2ccc(Cl)cc2)cc1 | 13 | 2 | -9 | x | -3 | -6 | x
CCN(CC)C(=O)C1CCCN(C(=O)c2cc(COc3ccc4ncccc4c3)on2)C1 (centres undefined) | 16 | 4 | -14 | x | -5 | 0 | x
O=C(Nc1ccc(Cl)cc1)C1CCC(=O)N1Cc1ccccc1Cl (centres undefined) | 28 | -1 | 6 | x | -5 | -1 | x
COc1cccc(C(=O)N(Cc2ccccc2)Cc2cc3cc4c(cc3[nH]c2=O)OCCO4)c1 | 24 | 0 | 1 | 11 | 8 | -1 | x
C=CCNCCOCCOc1ccc(Cl)cc1C(C)(C)C | 21 | 92* | 18 | -12 | -3 | 0 | -9 | MPTP swell DR=11*;MPTP counter DR=>80
CC(=O)N1CCN(C(=S)c2ccc([N+](=O)[O-])cc2)CC1 | 22 | 119* | -3 | 0 | 1 | 2 | 0 | MPTP swell DR=>100;MPTP counter DR=>80
COc1cccc(-c2csc(N3CCN(C(=S)Nc4ccc(Cl)cc4)CC3)n2)c1 | 15 | 64* | 4 | -1 | 27 | 10* | 70*
COc1ccc(Cl)cc1-c1cc(C(=O)NCc2ccc(F)cc2)[nH]n1 | x | -2 | x | x | x | x | x
Cc1ccc(NC(=O)Nc2cnccn2)cc1Cl | -8 | 63* | 9 | 2 | -5 | -2 | 64*
CCOc1ccc(Br)cc1S(=O)(=O)NCCN1CCCC1 | 14 | 1 | -6 | -10 | 12 | 1 | x
CCOC(=O)CCCNC(=O)COC(=O)c1cccc(F)c1 | 3 | -1 | -10 | -3 | -2 | -2 | x
O=C(CSc1nc(Nc2ccccc2)nc(N2CCOCC2)n1)Nc1ccc([N+](=O)[O-])cc1 | 27 | 74* | 33 | 2 | 22 | 15* | 70*
COC(=O)c1ccc(CN2C(=O)NC(Cc3c[nH]c4ccccc34)C2=O)cc1 (centres undefined) | -22 | 82* | x | 7 | -5 | -1 | 18 | MPTP swell DR=i;MPTP counter DR=25*
Cc1ccc(-n2ncc3c(N4CCCC(C)C4)ncnc32)c(C)c1 (centres undefined) | -149 | 59* | 37 | 17 | -5 | 0 | 43*
O=S(=O)(NCC1CCCO1)c1ccc(-c2ccc(S(=O)(=O)NCC3CCCO3)cc2)cc1 (centres undefined) | 4 | 86* | 3 | 96* | 12 | 1 | 101*
CCCCCCN1C[C@H](n2cc(C3CC3)nn2)[C@@H](O)C[C@@H]1c1ccccc1 | x | -1 | x | x | x | x | x
Cc1nc2ccccc2n1CCOc1ccccc1 | -35 | 1 | 12 | 0 | 2 | -1 | x
O=C(c1ccccc1)c1cc([N+](=O)[O-])ccc1N1CCOCC1 | 34 | 0 | x | x | 0 | 1 | x
COc1ccc(C(=O)NCC(c2ccccc2)N2CCCC2)cc1S(=O)(=O)N1CCOCC1 (centres undefined) | 19 | 0 | x | -1 | x | 0 | x
Cc1ccc(C(=O)NCCNC(=O)Cc2ccccc2)cn1 | 5 | -2 | x | 0 | 1 | 1 | x
C=CCc1cc(Cl)ccc1OC(=O)Nc1cccc(Cl)c1 | 9 | 93* | 24 | 3 | 1 | 11* | 97*
SMILES | Mdm2-MdmX inh | MPTP inh | CSC inhib | Beta apoptosis | SKKanGAS inh | NR3A LBD binder | MPTP counter | others
COc1cccc(-c2nn(C)c3sc(C(=O)NCCCN(C)Cc4ccccc4)cc23)c1 | 19 | 2 | 12 | 11 | 3 | -2 | x
Cc1ccc(NS(=O)(=O)c2cc([N+](=O)[O-])ccc2NNC(=S)Nc2cccc(Cl)c2)c(C)c1 | x | 86* | 100* | 7 | 88* | -11 | -2
COc1cc(-c2nc(CN(C)Cc3nnc(C)o3)c(C)o2)ccc1F | -15 | 1 | -17 | -3 | 9 | -2 | x
O=[N+]([O-])c1ccc2[nH]c3c(c2c1)CCCC3 | 17 | 72* | 18 | 3 | 17 | -3 | 71*
C[C@@H]1CN([C@@H](C)CO)S(=O)(=O)c2ccc(Br)cc2O[C@H]1CN(C)C(=O)c1ccccc1F | x | -2 | x | x | x | x | x
Cc1cc(NCCCCO)n2c(nc3ccccc32)c1C#N | 8 | -1 | -7 | 9 | 2 | -8 | x
CC(Cl)=CCn1c(NCCc2ccccc2)nc2c1c(=O)n(C)c(=O)n2C | x | 71* | x | x | x | x | 76*
CC(C)(C)OC(=O)N1CCCC(C(=O)Nc2ccc(C(=O)NC3CC3)cc2)C1 (centres undefined) | x | 168* | x | x | x | 1 | 3 | MPTP swell DR=>100;MPTP counter DR=>80
O=C(CN1CCCC1c1cccs1)N1CCN(S(=O)(=O)c2ccccc2)CC1 (centres undefined) | -13 | 0 | x | x | x | 0 | x
O=C(N/N=C/c1ccco1)c1cc([N+](=O)[O-])cc([N+](=O)[O-])c1 | -2 | 1 | -15 | -5 | 3 | -5 | x
Cc1cccc(OCCCn2c(CO)nc3ccccc32)c1 | -31 | 2 | 20 | 2 | 0 | -4 | x
Cc1ccccc1Nc1nc(N)nc(CSc2nc3ccccc3c(=O)n2C)n1 | 32 | 57* | 14 | 22 | -1 | -3 | 22*
Cn1cc(Cl)c(C(=O)NC(=S)Nc2sc3c(c2C#N)CCCCC3)n1 | 12 | 83* | 17 | -1 | 29 | -1 | 21*
CCOC(=O)N(CC)OC(=O)Nc1ccc(Cl)cc1 | 10 | 57* | -2 | 7 | -1 | -1 | 63*
O=[N+]([O-])c1ccc(NN=Cc2cccc([N+](=O)[O-])c2)cc1 | x | 92* | x | x | x | 34* | 65*
CCOC(=O)[C@]12CCCC=C1N(CCC1=CCCCC1)C(=O)[C@H](CC(=O)NCC13CC4CC(CC(C4)C1)C3)C2 | x | -1 | x | x | x | x | x
COc1ccc(/C(C)=N/NC2=NCCN2)cc1Cl | 21 | -2 | 2 | 8 | -3 | -5 | x
O=C(Nc1ccccc1)c1nnn(Cc2ccccc2)c1NC(=O)C(F)(F)F | 3 | 89* | 20 | -8 | 15 | 1 | 84*
O=C(c1cc(C2CCCCN2S(=O)(=O)c2cccs2)on1)N1CCOCC1 (centres undefined) | x | -1 | x | x | x | x | x
COc1ccc(C(=O)NC(=S)Nc2cccnc2)cc1Cl | -3 | 0 | -12 | 6 | -8 | -2 | x
